ERa coact pot = ER-alpha (human) coactivator binding potentiation; P03372; TR-FRET ERalpha-LBD/SRC-Cy5 coactivator binding, 2 h; 100 = basal binding, no effect; coactivator binding (% of control), % at 25.6 µM; 1.3% of 86,000 active; in the data active = activity above about 200%;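 note: binding measured in presence of low estradiol as agonist stimulus; 0% = peptide alone without receptor and 100% = receptor with peptide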
Target sequence (P03372 whole entry, looked up, the tested form may be a part): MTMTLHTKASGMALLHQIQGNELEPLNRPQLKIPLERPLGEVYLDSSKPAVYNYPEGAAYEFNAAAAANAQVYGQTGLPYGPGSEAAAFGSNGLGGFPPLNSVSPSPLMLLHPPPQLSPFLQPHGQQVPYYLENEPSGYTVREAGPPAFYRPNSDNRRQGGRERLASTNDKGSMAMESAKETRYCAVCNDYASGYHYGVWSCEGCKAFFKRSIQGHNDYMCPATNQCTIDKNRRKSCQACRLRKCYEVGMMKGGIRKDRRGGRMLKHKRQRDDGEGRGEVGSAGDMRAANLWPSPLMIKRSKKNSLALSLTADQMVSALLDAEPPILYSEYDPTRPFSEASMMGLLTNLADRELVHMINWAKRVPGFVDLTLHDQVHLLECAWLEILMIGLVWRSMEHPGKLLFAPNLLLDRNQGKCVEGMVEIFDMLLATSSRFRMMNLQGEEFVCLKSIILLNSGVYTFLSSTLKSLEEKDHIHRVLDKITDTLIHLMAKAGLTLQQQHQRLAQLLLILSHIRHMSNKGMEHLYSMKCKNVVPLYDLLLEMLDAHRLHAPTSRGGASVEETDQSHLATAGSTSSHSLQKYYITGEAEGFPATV
ERb SRC1 inh = ER-beta (human) coactivator binding inhibition. AID 633. TR-FRET ER-beta LBD / SRC1-Cy5 peptide binding; receptor agonist-loaded with 1 µM estradiol. 1.3% of 86,000 active. inhibition, % at 25.6 µM. Q92731;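 active = compounds whose percent inhibition of the receptor-coactivator binding signal exceeds about 50% in the single-dose screen, limit read from the data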;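 note: 0% = receptor plus peptide wells without compound and 100% = peptide-only wells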
MRP1 act = activates MRP-1; 0.61% of 140,000 active; H69AR cells + doxorubicin, viability rescue, CellTiter-Glo; viability increase, % at 10 µM;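 active = viability gain under doxorubicin at or above a set limit, the compound median plus 3 SD, cut at about 4.7% in these data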;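 note: MRP-1 overexpressing cells given doxorubicin 25 µM after compound pretreatment; 18-22 h compound pretreatment then 72 h with doxorubicin before readout; 0% = doxorubicin-only wells and 100% = vehicle-treated cells without doxorubicin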
ERa coact inh = blocks coactivator binding to human estrogen receptor alpha; 1.7% of 86,000 active; inhibition, % at 25.6 µM; TR-FRET ER-alpha LBD / SRC-1 peptide, estradiol-bound; AID 629; in the data active = inhibition above about 50%;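 note: 0% = receptor plus peptide control and 100% = peptide only without receptor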
MRP reversal = reverses drug resistance mediated by MRP. H69AR cells + 2 uM doxorubicin, CellTiter-Glo, 72 h. differential viability (reversal), % at 10 µM. 0.04% of 85,000 active. AID 602;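 active = viability drop by adding the cancer drug above about 55%, with treated viability meeting a 40% cutoff, limit read from the data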;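 note: viability without doxorubicin minus viability with 2 µM doxorubicin for each compound; larger differential means the compound sensitizes cells more to doxorubicin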
The depositor's hits bear a star; / = no result given; [ ] = dose if it differs, or a comment. Sampled rows, rich in hits. Any-hit rate of the full collection: about 2.7%.

SMILES	ERa coact pot	ERb SRC1 inh	MRP1 act	ERa coact inh	MRP reversal
C=CCSC1=N/C(=C/c2ccsc2)C(=O)N1c1ccccc1	/	/	-2	/	/
O=C(Nc1ccc(F)cc1)c1sc2cc(C(F)(F)F)cnc2c1-c1cccs1	185	21	2	21	12
COc1ccc(OC)c2[nH]c(=O)c(CCNC(=O)c3ccc(Br)o3)cc12	99	-9	4.7*	-1	-4
CN(C)S(=O)(=O)c1ccc(N2CCCC2)c(C(=O)Nc2nc(-c3cc(F)ccc3F)cs2)c1	/	/	-5	/	/
O=C(O)C1Nc2c(O)cccc2C2C=CCC12 (centres undefined)	-6	99*[fluorescence artefact?]	-5	99*[fluorescence artefact?]	0
COc1cc(NS(=O)(=O)c2ccc(NC(C)=O)cc2)nc(OC)n1	100	-6	-3	-7	13
O=C(NCCc1ccc(Cl)cc1)C1CCC(CNc2c(N3CCCCC3)c(=O)c2=O)CC1 (centres undefined)	/	/	-2	/	/
O=C(Nc1cccc(Cl)c1)Nc1nnc(CC2=CCCCC2)s1	/	/	-3	/	/
CSc1ncc2c(n1)-c1cc(C)ccc1SC2	39	38	-2	97*	11
O=C(CSc1nnc(-c2ccco2)n1-c1ccccc1)N1CCN(C(=O)c2ccco2)CC1	521*[fluorescence artefact?]	-4	-1	-22	10
CCOC(=O)C1C(c2cccs2)NC(=O)NC1(O)C(F)(F)F (centres undefined)	527*[fluorescence artefact?]	-1	-1	-2	-14
CC(=O)NC(c1ccco1)c1ccc2cccnc2c1O (centres undefined)	72	59*[fluorescence artefact?]	-8	31	-12
COc1ccc2nc(NC(=O)C(NS(=O)(=O)c3cccc4nsnc34)C(C)C)sc2c1 (centres undefined)	/	/	-3	/	/
C/C(=N\OC(=O)c1cccc(C)c1)c1sc(-c2ccccc2)nc1C	/	/	4.7*	/	/
Cn1cnnc1SCc1cccc(Br)c1	89	52*[fluorescence artefact?]	-1	21	7
Cc1ccc(C2C(C#N)=C(N)Oc3c2sc2ccccc32)o1 (centres undefined)	74	70*[fluorescence artefact?]	-2	70*[fluorescence artefact?]	-32
CSc1ccccc1C(=O)Nc1nccs1	121	-1	0	76*[fluorescence artefact?]	5
O=C(NC(c1ccccc1)C(Cl)(Cl)Cl)c1ccccc1 (centres undefined)	/	/	-3	/	/
O=C(CSc1nnnn1-c1ccc2c(c1)OCCO2)c1cccc2c1OCCO2	375*[fluorescence artefact?]	-27	-1	-16	20
COc1ccccc1NC(=O)c1cnc2n(c1=O)CCS2	117	-2	-2	-10	1
CN(C)CCCNC(CC(=O)Nc1ccc(Cl)cc1)C(=O)O (centres undefined)	126	-8	/	0	-8
CN1CCc2c(sc(/N=C/c3cccs3)c2C(N)=O)C1	70	74*[fluorescence artefact?]	-2	24	9
CC(C)Cn1c(-c2cccs2)nc2ccccc21	85	57*	-4	-5	13
COc1cccc(OC)c1C(=O)NC(=S)Nc1cc(-c2nc3ccccc3[nH]2)ccc1Cl	/	/	-1	/	/
Clc1cccc(N/N=C(\Cc2nc3ccccc3[nH]2)c2ccccc2)c1	/	/	-5	/	/
SMILES	ERa coact pot	ERb SRC1 inh	MRP1 act	ERa coact inh	MRP reversal
CNC(=O)c1c(NC(=O)c2nc3ccccc3s2)sc2c1CCC2	61	53*	-3	72*[fluorescence artefact?]	-4
Cc1ccc2nc(SCC(=O)Nc3ccccc3N3CCOCC3)c(C#N)cc2c1	217*[fluorescence artefact?]	17	-2	19	-21
COc1ccc2c(C)nc(Nc3nc(C)cc(C)n3)nc2c1	243*	26	-3	17	-6
c1cncc(-c2nc(Oc3ccc(-c4nnco4)cc3)c3c4c(sc3n2)CCCC4)c1	258*[fluorescence artefact?]	5	/	18	4
Cc1cc(N2CCN(C(=O)c3ccco3)CC2)n2nc(-c3cccc(Cl)c3)cc2n1	107	57*[fluorescence artefact?]	-2	29	2
CCC(=O)Nc1ccc(S(=O)(=O)Nc2cccnc2)cc1	107	77*[fluorescence artefact?]	-2	-4	10
CCCN(CCC)S(=O)(=O)c1ccc(C(=O)NCc2ccc3c(c2)OCO3)cc1	112	-6	-2	-2	24
CCOC(=O)C1=C(C)OC(N)=C(C#N)C1c1cc2ccccc2nc1N1CCCCC1 (centres undefined)	32	-21	-3	-36	10
